“And” between values parts separate entries of the source, which are not always exact repeats. Identical values can stand only once. Records with an inconclusive call do not appear. A call without a number means that no potency is given here. The source holds several records for some structures; these can differ, active in one and inactive in another. The source made the active and inactive calls. Calls follow the shape of the dose curve; as a rule, active = well fitted inhibition curve with a large enough effect in the repeat runs; inconclusive = weak or mixed curves, or effect the other way; inactive = no such curve, though single readings can be large or run the other way.
molecular target: Nuclear receptor ROR-gamma (Homo sapiens) (UniProt P51449); assay: qHTS assay to identify small molecule antagonists of the retinoid-related orphan receptor gamma (ROR-gamma) signaling pathway (AID 1159521; also: nearly all actives have a fitted effect of over 50% in size); conditions: Tet-on RORgamma CHO cells, RORE-luciferase, 16 h; series mostly up to 92.4 µM
Source text: U.S. Tox21 Program National Center for Advancing Translational Sciences [NCATS] NIH Chemical Genomics Center [NCGC] U.S. Environmental Protection Agency [EPA] National Institutes of Environmental Health Sciences [NIEHS] National Toxicology Program [NTP] U.S. Food and Drug Administration [FDA] Tox21 Assay Overview: Nuclear steroid hormone receptors are involved in many biological processes including inflammatory responses, cell proliferation, and apoptosis. Environmental factors or compounds disrupting these nuclear receptor pathways and gene expression may promote susceptibility to immunotoxicants and autoimmune diseases. One important group of these expression factors are the retinoid-related orphan receptors. To assess compounds that may interfere with the retinoid-related orphan receptor gamma (ROR-gamma) transcription factor, a cell-based luciferase assay was used. The CHO cell-based assay utilizes a TET-inducible ROR expression factor and ROR response element-LUC reporter gene. Reporter gene activity was induced using Doxycycline Hyclate and measured after 16 hr incubation. Tet-on ROR gamma CHO cells were used to screen against the Tox21 10K compound library for ROR gamma antagonists by quantification of decreased reporter gene activity in terms of decreased luminescence.
Tox21 Assay Protocol Summary: Tet-on ROR gamma CHO cells were dispensed at 1,000 cells in 4 uL of culture medium per well into white wall/solid bottom 1536-well plates using a Multidrop Combi (Thermo Scientific, Waltham, MA) dispenser. Following incubation at 37 C and 5% CO2 for 4 hr, 23 nL of compounds dissolved in DMSO, positive controls or DMSO only were transferred by a Pintool station (Kalypsys, San Diego, CA) and after 2 hr incubation at 37 C, one ul of 1 uM (final concentration) of Doxycycline Hyclate was added to all the wells by using a Flying Reagent Dispenser (FRD) (Aurora Discovery, San Diego, CA). After 16 hr incubation at 37 C and 5% CO2, 5 uL of ONE-Glo reagent (Promega Corporation, Madison, WI) was added to each assay plate using FRD. After 30 min incubation at room temperature, luminescence was quantified on a ViewLux plate reader (Perkin Elmer, Waltham, MA).
Potency is read from the fitted curve at half-maximal effect.

SMILES	Potency
Clc1cc(Cl)c(Cl)cc1Cl	inactive
CCCCCCCCCC(=O)O	inactive
Oc1ccc2ccccc2c1N=Nc1ccccc1	inactive
C[C@@H](O)[C@H]1C(=O)N2C(C(=O)O)=C(S[C@@H]3CN[C@H](C(=O)N(C)C)C3)[C@H](C)[C@H]12	inactive
CC1Cc2ccccc2N1NC(=O)c1ccc(Cl)c(S(N)(=O)=O)c1 (stereo not given)	inactive
ClC1=C(Cl)C(Cl)(Cl)C(Cl)=C1Cl	inactive
c1ccc2ccccc2c1	inactive
Cc1cc(NS(=O)(=O)c2ccc(N)cc2)no1	inactive
CNC[C@H](O)[C@@H](O)[C@H](O)[C@H](O)CO	inactive
O=C1O[C@H](CO)[C@@H](O)[C@H](O)[C@H]1O	inactive
CN(C)c1ccc(C(=N)c2ccc(N(C)C)cc2)cc1	21.4 µM (active) and 20.9 µM (active)
c1ccc2[nH]cnc2c1	inactive
CC#C[C@]1(O)CC[C@H]2[C@@H]3CCC4=CC(=O)CCC4=C3[C@@H](c3ccc(N(C)C)cc3)C[C@@]21C	30.6 µM (active) and 26.6 µM (active)
CC1CC(OC(=O)c2ccccc2O)CC(C)(C)C1 (stereo not given)	inactive
C=C(C)C(=O)OCCCCCCCCCCCC	inactive
OC[C@@H](O)[C@H](O)[C@H](O)[C@@H](O)CO	inactive
COC(=O)c1ccccc1O	inactive
S=c1nc[nH]c2nc[nH]c12	inactive
CC(=O)[C@@]1(O)CC[C@H]2[C@@H]3CCC4=CC(=O)CC[C@]4(C)[C@H]3CC[C@@]21C	inactive
CCc1ccc(O)cc1	inactive

SMILES	Potency
CC(C)Cc1ccccc1	inactive
CC(C)NCC(O)COc1cccc2ccccc12 (stereo not given)	inactive
OCC1CCCO1 (stereo not given)	inactive
COC(=O)c1ccc(C(=O)OC)cc1	1.96 µM (active) and inactive
CCC(=O)O	inactive
Nc1nc2ncc(CNc3ccc(C(=O)N[C@@H](CCC(=O)O)C(=O)O)cc3)nc2c(=O)[nH]1	inactive
CCOC(=O)C1OC1c1ccccc1 (stereo not given)	inactive
C=C(C#N)C(=O)OCC	inactive
Cc1ccc(N)c(S(=O)(=O)O)c1	inactive
O=C(Cl)c1c(Cl)c(Cl)c(C(=O)Cl)c(Cl)c1Cl	inactive
NS(=O)(=O)c1cc2c(cc1Cl)NC=NS2(=O)=O	inactive
CCCCOCCOCCOC(=O)CCCCC(=O)OCCOCCOCCCC	inactive
CCCCC(CC)C(=O)OCCOCCOCCOC(=O)C(CC)CCCC (stereo not given)	inactive
COC(=O)Nc1nc2ccc(Sc3ccccc3)cc2[nH]1	54.5 µM (active) and inactive
Oc1c(Cl)cc(Cl)c(Cl)c1Cl	53.3 µM (active) and 61.1 µM (active)
Oc1ccc2ccccc2c1	inactive
CCCCCC/C=C/CCCCCCCC(=O)O	inactive
O=C1N=C(O)CN1/N=C/c1ccc(-c2ccc([N+](=O)[O-])cc2)o1	inactive
Cc1ccc(C(=O)O)o1	inactive
NC(=O)/N=N/C(N)=O	inactive
